Laboratory results: the supplement of paper PMC6555819

Tests used:
Assay in all cases: PBM binding z-score (relative to random genomic background probes); higher = stronger binding; sequences stand for … in GC…GCGATTGACAGCGTAGAATGAAGG
[1] = system: PPARg:RXRa DBDmut IVT, anti-RXR (DBD mutation: RXRa K156A/R161A, NR concentration 270 nM, RXRa partner concentration 90 nM)
How it was run: (§1)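 Antibodies against each partner of ligand-free nuclear receptor dimers (one per run) detected binding on custom Agilent 4×180K protein-binding microarrays after 1 h incubation. The double-stranded probes had 34-nt variable regions carrying direct-repeat seeds, single-nucleotide variants, half-site ablations and random human genomic background sequences. Binding z-scores, from regression-normalized fluorescence, use the random background probes as reference.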

[2] = system: PPARg:RXRa IVT, anti-PPARg (NR concentration 270 nM, RXRa partner concentration 90 nM)
How it was run: as §1

[3] = system: PPARg DBDmut:RXRa IVT, anti-PPARg (DBD mutation: PPARg1 K132A/R137A, NR concentration 270 nM, RXRa partner concentration 90 nM)
How it was run: as §1

[4] = system: PPARg DBDmut IVT, anti-PPARg (DBD mutation: PPARg1 K132A/R137A, NR concentration 270 nM)
How it was run: as §1

[5] = system: PPARg homodimer (NR concentration 180 nM)
How it was run: as §1

[6] = system: PXR:RXRa (NR concentration 270 nM, RXRa partner concentration 90 nM)
How it was run: as §1

[7] = system: PXR homodimer (NR concentration 270 nM)
How it was run: as §1

[8] = system: RARa:RXR (NR concentration 270 nM, RXRa partner concentration 90 nM)
How it was run: as §1

[9] = system: RARa homodimer (NR concentration 270 nM)
How it was run: as §1

[10] = system: RARb:RXRa (NR concentration 270 nM, RXRa partner concentration 90 nM)
How it was run: as §1

Sequence	PBM binding z-score [1]	PBM binding z-score [2]	PBM binding z-score [3]	PBM binding z-score [4]	PBM binding z-score [5]	PBM binding z-score [6]	PBM binding z-score [7]	PBM binding z-score [8]	PBM binding z-score [9]	PBM binding z-score [10]
CCTCGGAGGACAGAAGGTCCGAGCTGTCCGCTTT	-0.468	-1.02	-0.692	-1.96	-0.27	-0.746	-0.803	-0.601	-1.06	0.0749
CGAACTAGGTCAGAACAGGACAGTAAAGGATGAT	7.08	7.22	1.86	1.17	1.1	1.02	0.0829	1.26	0.18	2.92
GCGACTGGGGAATCAGCAGGTTACCATAACTTAA	0.44	0.213	-0.564	-0.355	-0.3	-0.375	-0.366	-0.13	-0.219	-0.211
CCTAGTTGCTCAAGGTCACACACGCTATAGGTAC	1.51	2.33	0.625	0.725	3.56	4.21	2.68	4.4	2.45	3.97
ATATGTAGGTTACATCCGGGTCACTCAGGCTATG	7.65	7.47	3.76	3.51	2.34	3.29	1.26	3.74	0.95	2.41
CAAACTAGGACAAGGTCAAAGTCGGTTTGTGCCA	5.64	5.61	1.68	1.21	2.27	4.44	1.41	4.44	0.511	3.83
CGTATTAGTTGACCATAAGGGCAACCGAAGCTCG	0.0759	0.784	0.0678	-0.147	1.44	0.388	0.0683	0.881	0.774	1.26
TCATATAGGTATATGCTAGGTGAAAGTCCGATCT	2.4	1.07	0.908	1.63	0.436	0.612	0.215	0.893	0.379	0.145
TCTAGCACGCCAGAGGGTCACTCAAGAGGTACGG	0.507	0.0659	-0.875	-0.824	0.566	1.56	-0.773	2.37	-0.679	2.04
GGAACGAGGGCAAAGTTTATAGCATCTGTCGACG	4.26	4.43	0.246	0.345	0.817	1.91	0.961	1.74	0.0168	2.6
TGAATGATGTTAAAGATCAGGGAACGTGGCGTCG	-0.672	0.00051	0.678	0.88	0.216	-0.226	0.0908	-0.242	0.502	-0.0162
GCTATTAGTTGAAAGGCCAACCGAATGATTCTCG	0.47	0.355	0.179	-0.242	0.874	0.178	-0.082	0.627	0.368	1.56
CGTCAAAGTTAAACTAAGGTAACGTAAAGCACGC	0.269	0.719	0.529	0.672	0.0557	0.525	0.364	1.08	0.284	0.845
CCAGACATGTGAAAGGTAACTCAGTCTGGTACGC	0.121	0.275	-0.125	0.223	0.969	0.118	-0.196	0.553	0.138	0.186
CGGACTAGGTCAGAACAGGACAGTGAAGGATGAT	6.67	6.53	3.25	1.13	1.57	0.748	0.281	0.846	0.0596	2.68
TAGCCTAGGTGATGGGCCAGTATACCACGCGAAC	-0.692	0.25	-0.775	-0.847	-0.49	-0.714	-0.807	-0.895	-1.38	-0.281
ACTATTAGTGGAGACGAGGGCAACCGATAGGTTG	-0.144	0.852	0.383	0.735	-0.247	0.218	0.0964	0.0871	0.227	0.779
ACAGCCAGGTGATGAAGGTAACTCAGGCTATCAT	0.0691	0.392	-0.315	-0.803	-0.425	-0.407	-0.502	0.0022	-0.504	-0.00483

Sequence	PBM binding z-score [1]	PBM binding z-score [2]	PBM binding z-score [3]	PBM binding z-score [4]	PBM binding z-score [5]	PBM binding z-score [6]	PBM binding z-score [7]	PBM binding z-score [8]	PBM binding z-score [9]	PBM binding z-score [10]
TCTCGGAGGACATGAAAGGTCAGAGCTCGACATC	2.04	1.1	-0.0886	-0.561	2.54	3.59	0.0503	3.72	0.458	3.99
AGAATGAGGTTATACGAAGATCAGGGAAGAAAGT	2.26	2.05	0.807	0.512	0.484	1.04	0.292	1.61	0.714	1.3
AATACAGGGTCACTAGGCCAGACTAGGTACGAAT	4.01	5.9	3.19	1.09	1.28	3.06	0.374	3.87	0.731	4.3
CGTCAAAGTTCAAGTAAGGTAACGTAAAGCACGC	0.544	2.41	0.93	0.765	3.47	5.21	3.9	4.3	1.99	5.29
GCTCGGAAGACAAGGTCAGAGCTTTGTCCGTAGA	0.0129	0.063	-0.999	-2.1	0.392	1.41	-0.453	1.9	-0.69	2.58
GATACAGGGTCAGCTAGAGGCCAGAGAATGGAAA	1.5	2.31	0.246	-1.1	2.84	3.34	0.000802	4.73	0.734	4.34
TTACCAAGGTGAAAGGCCGTTGATGCACGCCTTG	1.83	3.1	1.11	-0.0172	1.5	0.172	-0.516	1.1	-0.123	1.66
GATACAGGGTCGAGGCCAGAGTACGCGTATTGAT	-0.175	0.711	-0.769	-0.92	0.109	0.68	-0.735	1.37	-0.498	1.91
GCTTGTAGATCAAGGTTTAGAAAGACTAAGCTAA	1.06	0.361	-0.41	0.0012	-0.0341	-0.479	-0.437	-0.166	0.111	-0.486
TCTAGCAGTCCAGAGGGTCACTCAAGAGGTACGG	0.669	0.15	-0.632	-0.476	0.412	1.67	-0.406	2.48	0.0783	2.07
ACAGACAGGTCATGAAGGTAACTCAGGCTATCAT	1.59	2.7	1.81	1.12	1.73	2.95	0.934	3.74	0.881	3.9
AATACAGGGTCACTAGGCCATAGTAGGTACGAAT	4.35	6.47	2.07	1.76	2.21	3.31	0.565	4.46	0.595	4.11
GCAGACAGGCGAAACGCAGGTAACTCAGGGTGGC	-0.782	-0.814	-1.19	-1.5	-0.436	-0.82	-0.795	-0.316	-1.37	-0.55
ATCTCGAGGTAAAAGTTCAGTGAATCCCGAGGAT	-0.0537	2.11	0.38	0.58	0.813	2.53	0.878	2.6	-0.00487	2.54
ACTCGGAGGACCAAGGTCAGAGCTACGCCAGTGA	-0.502	0.431	-1.19	-0.608	1.18	1.34	0.0514	1.88	-0.14	2.86
ACAGACAGGTGATTAAGGTAACTCAGGCTATCAT	0.239	0.557	0.291	-0.545	0.126	0.164	0.294	1.23	0.587	0.35
ATCTCTAGGTAACAGTTCAGTGAATCCCGAGGAT	3.65	3.42	1.56	1	0.452	0.487	0.757	0.576	0.915	1.01
